mHTT-CaM PPI inh = inhibitors of human mutant huntingtin-calmodulin interaction. P42858. AlphaScreen His-mHTT/GST-CaM binding, luminescence. inhibition, % at 15 µM. 190,000 tested, 3.6% active. AID 1671202
Pf apPOL inh = Pf-apPOL DNA polymerase inhibition | Recombinant Pf-apPOL, molecular beacon fluorescence, 1.5 h | inhibition, % at 10 µM | 210,000 tested, 0.25% active | AID 1794808
Large screens that a line does not name were inactive. Shown are actives, neighbours in structure and some others; about 3.5% of the full set was active somewhere. No stated cut-off is given here; in the data, active means inhibition above about 50%; inactive means the rest.

COc1cc(-c2nc(NCc3ccc(F)cc3)c3ccccc3n2)cc(OC)c1OC	mHTT-CaM PPI inh 88.0
O=C(C1CCCN(c2cnc3nccnc3c2)C1)N1CCCCC1 (centres undefined)	none
COc1ccccc1Nc1nc(-c2cccnc2)cs1	none
O=C(Cc1ccccc1)Nc1cc(-c2nc3ncccc3o2)ccc1Cl	none
Clc1cccc(CN2CCc3nc(N4CCN(c5ccccn5)CC4)ncc3C2)c1	none
CCC(CC)C(=O)N1CCc2c(c(C(=O)NCc3ccc(F)cc3)nn2C)C1	mHTT-CaM PPI inh 58.0
Oc1ccc(/C=C/c2nc(-c3ccccc3O)n(-c3ccccc3)n2)cc1	mHTT-CaM PPI inh 92.0
CC(=O)Nc1c2ccc([N+](=O)[O-])cc2n2c(C)nc3ccc(Cl)cc3c12	none
O=C(Nc1nnc2ccccn12)c1cccc(C(F)(F)F)c1	none
O=C(Nc1ccc([N+](=O)[O-])cc1O)C1C2CC/C=C\CCC21 (centres undefined)	Pf apPOL inh 93
Cc1cc(Br)c2c3c(c(N)c(=O)[nH]c13)-c1ccccc1C2=O	none
O=C(Cc1cccc(F)c1)Nc1nnc(C2CC(=O)N(c3ccc(Cl)cc3)C2)o1 (centres undefined)	none
CC1=C(c2ccccc2)S(=O)(=O)N=C1N1CCCN(C(=O)CC(C)(C)C)CC1	none
Cc1ccnc(N2CCC(C(=O)N3CCN(c4cccc(C)c4C)CC3)CC2)n1	none
O=C1NC(=Nc2cccc(Cl)c2Cl)S/C1=C\c1ccc(O)c(O)c1	mHTT-CaM PPI inh 83.0
O=C(Nc1ccccc1Cl)c1ccccc1	none
Cn1nc(C(=O)NCc2ccccc2)c2c1CCN(C(=O)C1CCCCC1)C2	mHTT-CaM PPI inh 84.9
CCOc1ccc(N(CC)C(=O)c2nc(C)n(C3CCN(S(C)(=O)=O)CC3)c2C)cc1	none
CCCc1[nH]n(-c2ccc(F)cc2)c(=O)c1C=Nc1ccc(Cl)cc1	none
COc1cc(OC)c(OC)cc1CN1CCCC1c1cc(C(C)C)on1 (centres undefined)	none
CCCCc1c(C)c(C#N)c2nc3ccccc3n2c1NCCN1CCOCC1	none
CCSc1ccsc1C1C(C#N)=C(N)N(c2ccccc2)C2=C1C(=O)CCC2 (centres undefined)	none
CCn1c(=O)cc(C(F)(F)F)c2ccc(OCC(=O)NC(C)C)cc21	none
COCCN1COc2ccc3c(=O)c(Oc4cccc(OC)c4)c(C(F)(F)F)oc3c2C1	none
CCC(C)(Nc1ccc(N(C)C)cc1)c1nnnn1-c1c(C)cccc1C (centres undefined)	mHTT-CaM PPI inh 55.0
COC(=O)C1(C(=O)OC)C/C=C\CN(C(=O)OC(C)(C)C)CCC1	none
O=C(Nc1nc2c(s1)CCCC2)c1coc(NC(=O)c2cccs2)n1	none
COc1cccc(C2CC(=O)Nc3n[nH]c(-c4ccccc4)c32)c1 (centres undefined)	none
CCOc1cc(C=C2C(=O)c3ccccc3C2=O)cc(Br)c1O	mHTT-CaM PPI inh 66
CCc1cccc(C)c1-n1nnnc1C(C)(C)Nc1ccccc1	none
Cc1cccc(C)c1NC(=O)N1CCC(c2cc(N)on2)CC1	none
CN(C)c1ccc(/C=C2\N=C(c3cccc([N+](=O)[O-])c3)OC2=O)cc1	Pf apPOL inh 97
CCCCc1nc(SCC(=O)c2ccccc2)n[nH]1	none
CC1=C(C(=O)NCCCN2CCN(C3CCCCC3)CC2)C2(CCCCC2)OC1=O	none
O=C1CCC(C(=O)NCc2cc(-c3ccc4c(c3)OCO4)on2)N1 (centres undefined)	none
COCCNC(=O)C1CCCN(c2nccc(C)n2)C1 (centres undefined)	none
COc1ccc(-c2nccc(C3CCCN(C(=O)c4cccs4)C3)n2)cc1 (centres undefined)	none
Cc1cc2c3c(C)n(C)c(C)c3c(C)nn2c1	mHTT-CaM PPI inh 79
Cc1cc([N+](=O)[O-])ccc1-n1c(C)ccc1C	none
CN(C)C(=O)C1c2ccccc2CC(=O)N1Cc1ccccc1 (centres undefined)	none
COc1ccc(CCC(C)NCc2ccccc2OC)cc1 (centres undefined)	none
CCN1CCn2cc(C(=O)NCc3ccc(F)cc3)nc2C1	none
CC(C)OCCCNC(=O)C1(C)CCC(=O)N1Cc1ccc(F)cc1 (centres undefined)	none
COC(CNC(=O)c1cnn2c(C)c(Cc3cc(C)ccc3C)c(C)nc12)OC	mHTT-CaM PPI inh 61.0
O=c1oc2cc(Br)c(O)c(Br)c2s1	mHTT-CaM PPI inh 100.0
N#CSC(CS(=O)(=O)c1ccccc1)c1ccccc1 (centres undefined)	none
COc1ccc(CCC(=O)Nc2ccc3ncnc(N4CCCCC4)c3c2)cc1	none
O=C(CC1=CCCCC1)NC1CCc2[nH]c3ccc(Br)cc3c2C1 (centres undefined)	mHTT-CaM PPI inh 100.0
CN(CC1(C)CCOCC1)S(=O)(=O)c1ccc(Cl)s1	none
CC1CC(C)CN(C(=O)C2CCCN(S(=O)(=O)c3ccc(Br)s3)C2)C1 (centres undefined)	none
Cc1noc(C)c1S(=O)(=O)N1CC(c2nc(Cc3cccs3)no2)C1	none
COc1ccc(Cl)cc1NC(=O)CSc1nnc(-c2c[nH]c3ccccc23)n1C	mHTT-CaM PPI inh 54.7
O=C1c2cccnc2C(=O)N1c1cccc(C(F)(F)F)c1	none
O=C(c1cccc(Br)c1)N1CCC2(O)CCCCC2C1 (centres undefined)	none
COc1ccc2nc(C(=O)NCc3ccccc3Cl)cn2n1	none
COc1ccc(C2CCCN2C(=O)Cc2cccs2)cc1 (centres undefined)	none
COC(=O)c1cc(C(C)(C)C)n2nc(C)c(-c3ccccc3)c2n1	none
Cc1ccc2ccc(C(Nc3ccccn3)c3ccccc3Cl)c(O)c2n1 (centres undefined)	mHTT-CaM PPI inh 64
COc1ccc(NCc2ccc([N+](=O)[O-])s2)c(OC)c1	mHTT-CaM PPI inh 67
COc1ccc(C(=O)Nc2nc3n(n2)C(c2ccccc2)C=C(c2ccccc2)N3)cc1 (centres undefined)	mHTT-CaM PPI inh 61
COc1c(-c2cc(C(F)(F)C(F)F)[nH]n2)c(O)c(OC)c2occc12	none
COc1cc(/C=C2/C(=O)N(c3cccc(Br)c3)N=C2C)cc(OC)c1O	mHTT-CaM PPI inh 88
Cc1sc(NC(=O)CCc2ccccc2)c(C#N)c1C	none
COc1ccccc1C1CC(c2cccc(F)c2)=NN1C(=O)CN1CCOCC1 (centres undefined)	mHTT-CaM PPI inh 66
CC1=NN(C(=S)c2ccc(C)cc2)C(C)(O)C1CC(C)C (centres undefined)	mHTT-CaM PPI inh 76 (no result: Pf apPOL inh)
O=C(c1c[nH]c2ccccc12)N1CCC2(CC1)NC(=O)N(Cc1ccccc1Cl)C2=O	mHTT-CaM PPI inh 98.2
COc1ccc2cc(C(=O)NC(C)=O)c(=Nc3ccc(C(F)(F)F)cc3)oc2c1	Pf apPOL inh 66
COc1ccc(N2C(N)=C(C#N)C(c3ccc(Br)cc3)C3=C2CCCC3=O)cc1 (centres undefined)	none
Cc1ccc(C2CC(c3ccccc3)=NN2C(=O)CN2CCC(C(N)=O)CC2)cc1 (centres undefined)	mHTT-CaM PPI inh 80.2
CCC(C)C(N)c1nc(-c2ccc3c(c2)OCO3)no1 (centres undefined)	none
Cc1cc2c(c(C)c1Cl)C(c1ccc3c(c1)OCO3)CC(O)(c1ccccc1)O2 (centres undefined)	mHTT-CaM PPI inh 85.7

Screens (PubChem)
